Data reported in PubChem BioAssay (EPA / NIEHS).
Inconclusive results are not listed. The source made the active and inactive calls. The calls were made as follows, unless noted: active = hit-call score of the fitted dose curve at least 0.9, where 1 is the maximum; inconclusive = response in the unintended direction; inactive = score below 0.9.

How the values were obtained:
[1] = ATG_TAL_CIS: Attagene CIS-FACTORIAL HepG2 Assay for human TAL Basal Promoter (AID 2282966; active = hit-call score of the fitted dose curve at least 0.9, where 1 is the maximum; inactive = score below 0.9;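 also: background control endpoint measuring basal TAL promoter reporter mRNA not a specific factor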); conditions: HepG2 Attagene cis-factorial TAL promoter reporter; actives raise or lower the signal
In short: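 Basal-promoter background-control endpoint from a multiplexed HepG2 reporter panel. Cells were exposed 24 h, then reporter mRNA was read by RT-PCR/CE fluorescence and fitted in both directions relative to DMSO.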

[2] = ATG_TGFb_CIS: Attagene CIS-FACTORIAL HepG2 Assay for human Transforming Growth Factor (TGF) (AID 2282967; active = hit-call score of the fitted dose curve at least 0.9, where 1 is the maximum; inactive = score below 0.9); conditions: HepG2 Attagene CIS TGFb reporter, mRNA transcription; actives raise or lower the signal
In short: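 Cells were dosed for 24 hours, after which total RNA was reverse-transcribed and reporter sequences amplified, labeled and sized by capillary electrophoresis. Activity was fitted in both directions against DMSO.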

[3] = ATG_VDRE_CIS: Attagene CIS-FACTORIAL HepG2 Assay for human Vitamin D Receptor Element (VDRE) (AID 2282968; active = hit-call score of the fitted dose curve at least 0.9, where 1 is the maximum; inactive = score below 0.9); conditions: HepG2 VDRE cis-reporter transcription, actives raise or lower the signal
In short: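 Measures endogenous factor activity through cis-element-driven reporter transcripts in transiently transfected HepG2. Cells are treated 24 h; reporter mRNA is quantified by RT-PCR and capillary electrophoresis; fitting is bidirectional.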

[4] = molecular target: Nuclear receptor subfamily 1 group I member 3 (Homo sapiens) (UniProt Q14994); test: ATG_CAR_TRANS: Attagene TRANS-FACTORIAL HepG2 Assay for human Constitutive Androstane Receptor (CAR) (AID 2282969); conditions: HepG2 Attagene TRANS-FACTORIAL CAR reporter;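 also: activators raise reporter mRNA above DMSO so AC50 marks induction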
In short: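 Signal is reporter mRNA induction relative to DMSO, measured 24 h after dosing by RT-PCR with fluorescent primer extension and capillary electrophoresis. Human HepG2 liver cells carried transiently transfected chimeric NR-Gal4/GAL4-UAS reporter constructs.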

[5] = molecular target: Estrogen receptor (Homo sapiens) (UniProt P03372); test: ATG_ERa_TRANS: Attagene TRANS-FACTORIAL HepG2 Assay for human Estrogen Receptor alpha (ERa) (AID 2282970); conditions: HepG2 Attagene TRANS ERa GAL4 reporter, mRNA
In short: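 Gal4-fusion ERa transactivation, measured as reporter transcript level in transiently transfected HepG2 cells. Exposure 24 h; RT-PCR plus capillary electrophoresis with fluorescence detection.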

[6] = molecular target: X-box-binding protein 1 (Homo sapiens) (UniProt P17861); test: ATG_Xbp1_CIS: Attagene CIS-FACTORIAL HepG2 Assay for human X-box Binding Protein 1 (XBP1) (AID 2282972; active = hit-call score of the fitted dose curve at least 0.9, where 1 is the maximum; inactive = score below 0.9); conditions: HepG2 XBP1 cis-element reporter, Attagene multiplex; actives raise or lower the signal
In short: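 Multiplexed cis-reporter readout in transfected HepG2 liver cells. Exposure lasted 24 hours. Activity in either direction was fitted against DMSO as negative control and baseline.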

[7] = ATG_M_19_TRANS: Attagene TRANS-FACTORIAL HepG2 Assay for M19 Transcription Factor (Internal Marker) (AID 2282974); conditions: HepG2 Attagene TRANS-FACTORIAL M19 internal marker reporter
In short: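 Reporter mRNA induction was measured in transfected HepG2 cells 24 h after dosing. Endpoint fitted upward relative to DMSO and serves as a background control within the multiplexed TRANS panel.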

[8] = molecular target: Glucocorticoid receptor (Homo sapiens) (UniProt P04150); test: ATG_GR_TRANS: Attagene TRANS-FACTORIAL HepG2 Assay for human Glucocorticoid Receptor (GR) (AID 2282978); conditions: HepG2 Attagene TRANS GR reporter, mRNA transcription;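 also: activators score as hits since higher reporter transcript over DMSO is fitted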
In short: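 Reporter transcript levels, detected by fluorescence after RT-PCR and capillary electrophoresis, served as the endpoint. HepG2 cells bearing transfected GAL4-UAS reporters responsive to NR-GAL4 chimeras were incubated with compound 24 h; DMSO defined baseline.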

[9] = molecular target: Oxysterols receptor LXR-alpha (Homo sapiens) (UniProt Q13133); test: ATG_LXRa_TRANS: Attagene TRANS-FACTORIAL HepG2 Assay for human Liver X Receptor alpha (LXRa) (AID 2282980); conditions: HepG2 Attagene TRANS reporter, LXRa transactivation
In short: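 HepG2 cells transiently transfected with GAL4-UAS reporter units for chimeric NR-Gal4 proteins, exposed to chemicals for 24 h. Reporter mRNA quantified by RT-PCR and capillary electrophoresis; gain of signal fitted relative to DMSO.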

[10] = molecular target: Oxysterols receptor LXR-beta (Homo sapiens) (UniProt P55055); test: ATG_LXRb_TRANS: Attagene TRANS-FACTORIAL HepG2 Assay for human Liver X Receptor beta (LXRb) (AID 2282981); conditions: HepG2 Attagene TRANS GAL4-LXRb reporter, mRNA
In short: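 After 24 h of chemical treatment, transfected HepG2 cells yield total RNA; reporter cDNA is PCR-amplified, FAM-labelled, HpaI-cut and run on capillary electrophoresis. Signal reflects chimeric LXRb-Gal4 activity on GAL4-UAS reporters.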

[11] = ATG_M_06_TRANS: Attagene TRANS-FACTORIAL HepG2 Assay for M06 Transcription Factor (Internal Marker) (AID 2282983); conditions: HepG2 Attagene TRANS M06 internal marker reporter
In short: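 mRNA levels of a reporter transcript, quantified as FAM fluorescence on capillary electrophoresis, served as readout. HepG2 cells expressing exogenous GAL4-chimera reporter constructs were exposed for 24 h. Gain of signal over DMSO was evaluated.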

[12] = molecular target: Transcriptional activator Myb (Homo sapiens) (UniProt P10242); test: ATG_Myb_CIS: Attagene CIS-FACTORIAL HepG2 Assay for human Myeloblastosis (Myb) Proto-Oncogene Transcription Factor (AID 2282986; active = hit-call score of the fitted dose curve at least 0.9, where 1 is the maximum; inactive = score below 0.9); conditions: HepG2 Attagene CIS-FACTORIAL Myb reporter transcription; actives raise or lower the signal
In short: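 Transiently transfected HepG2 cells, treated 24 h. Reporter mRNA quantified by RT-PCR/capillary electrophoresis; bidirectional fit relative to DMSO.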

[13] = molecular target: Nuclear respiratory factor 1 (Homo sapiens) (UniProt Q16656); test: ATG_NRF1_CIS: Attagene CIS-FACTORIAL HepG2 Assay for human Nuclear Respiratory Factor 1 (NRF1) Orphan Gene (AID 2282987; active = hit-call score of the fitted dose curve at least 0.9, where 1 is the maximum; inactive = score below 0.9); conditions: HepG2 NRF1 cis-element reporter, Attagene multiplex; actives raise or lower the signal
In short: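 Cells (HepG2, transient MRTU transfection) are exposed to compound for 24 h, then RNA isolated and reporter mRNA amplified and fluorescently labelled. Fragments are separated by capillary electrophoresis; signal change is fitted bidirectionally relative to DMSO.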

[14] = molecular target: Estrogen-related receptor gamma (Homo sapiens) (UniProt P62508); test: ATG_ERRg_TRANS: Attagene TRANS-FACTORIAL HepG2 Assay for human Estrogen-Related Receptor gamma (ERRg) (AID 2282977); conditions: HepG2 Attagene TRANS reporter, ERRg transactivation;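 also: hits increase reporter signal over DMSO so potencies reflect activators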
In short: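 Readout: fluorescent reporter-mRNA fragments resolved by capillary electrophoresis after RT-PCR and HpaI cut. Cells: transiently transfected HepG2 carrying GAL4-UAS reporters driven by exogenous NR-Gal4 chimeras, dosed 24 h. Activity fitted upward relative to DMSO baseline.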

[15] = molecular target: Nuclear receptor subfamily 4 group A member 2 (Homo sapiens) (UniProt P43354); test: ATG_NURR1_TRANS: Attagene TRANS-FACTORIAL HepG2 Assay for human Nuclear Receptor Related Protein 1 (NURR1) (AID 2282985); conditions: HepG2 Attagene TRANS reporter, mRNA readout
In short: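 Measures transcriptional activation by an exogenous NR-Gal4 chimera in transfected HepG2 liver cells. After 24 h, reporter RNA is reverse-transcribed, amplified and resolved by capillary electrophoresis; DMSO defines baseline.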

[16] = molecular target: Steroid hormone receptor ERR1 (Homo sapiens) (UniProt P11474); test: ATG_ERRa_TRANS: Attagene TRANS-FACTORIAL HepG2 Assay for human Estrogen-Related Receptor alpha (ERRa) (AID 2282971); conditions: HepG2 Attagene TRANS reporter, ERRa transactivation
In short: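 HepG2 cells transiently transfected with GAL4-UAS reporter units and chimeric NR-Gal4 constructs; after 24 hour compound incubation, reporter mRNA quantified by RT-PCR, fluorescent labelling and capillary electrophoresis, gain of signal versus DMSO.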

[17] = molecular target: Hepatocyte nuclear factor 4-alpha (Homo sapiens) (UniProt P41235); test: ATG_HNF4a_TRANS: Attagene TRANS-FACTORIAL HepG2 Assay for human Hepatocyte Nuclear Factor 4 alpha (HNF4a) (AID 2282982); conditions: HepG2 HNF4a transactivation reporter, mRNA readout
In short: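 Multiplexed reporter assay: transfected HepG2, 24 h exposure, total RNA → oligo(dT) RT → PCR → 6-FAM extension → HpaI digest → CE fluorescence. DMSO = negative control.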

[18] = ATG_GAL4_TRANS: Attagene TRANS-FACTORIAL HepG2 Assay for GAL4 (Internal Marker) (AID 2282976); conditions: HepG2 Attagene TRANS GAL4 internal marker reporter
In short: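 Background-control readout: GAL4-UAS reporter transcript in transiently transfected HepG2 cells after 24 h compound exposure. Measured by RT-PCR, 6-FAM primer extension, HpaI digest and capillary electrophoresis; gain-of-signal fit versus DMSO.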

[19] = ATG_M_32_TRANS: Attagene TRANS-FACTORIAL HepG2 Assay for M32 Transcription Factor (Internal Marker) (AID 2282984); conditions: HepG2 Attagene TRANS M32 internal marker reporter
In short: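 Cell-based TRANS-format assay in HepG2: exogenous chimeric GAL4 reporter units transiently expressed, compounds applied 24 h. Reporter mRNA detected by RT-PCR plus capillary electrophoresis; this readout is an internal background marker.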

[20] = molecular target: Bile acid receptor (Homo sapiens) (UniProt Q96RI1); test: ATG_FXR_TRANS: Attagene TRANS-FACTORIAL HepG2 Assay for Farnesoid X Receptor (FXR) (AID 2282979); conditions: HepG2 Attagene TRANS FXR-GAL4 reporter transcription;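 also: hits raise reporter mRNA above DMSO so AC50 marks FXR activation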
In short: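 HepG2 cells were transiently transfected with GAL4-UAS reporters driven by chimeric NR-Gal4 proteins and dosed for 24 h. Reporter mRNA was quantified by RT-PCR, fluorescent labelling, HpaI digestion and capillary electrophoresis, with gain of signal scored versus DMSO.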

Measured: AC50

Chain of Estrogen receptor (Homo sapiens) (P03372 whole entry, looked up, the tested form may be a part): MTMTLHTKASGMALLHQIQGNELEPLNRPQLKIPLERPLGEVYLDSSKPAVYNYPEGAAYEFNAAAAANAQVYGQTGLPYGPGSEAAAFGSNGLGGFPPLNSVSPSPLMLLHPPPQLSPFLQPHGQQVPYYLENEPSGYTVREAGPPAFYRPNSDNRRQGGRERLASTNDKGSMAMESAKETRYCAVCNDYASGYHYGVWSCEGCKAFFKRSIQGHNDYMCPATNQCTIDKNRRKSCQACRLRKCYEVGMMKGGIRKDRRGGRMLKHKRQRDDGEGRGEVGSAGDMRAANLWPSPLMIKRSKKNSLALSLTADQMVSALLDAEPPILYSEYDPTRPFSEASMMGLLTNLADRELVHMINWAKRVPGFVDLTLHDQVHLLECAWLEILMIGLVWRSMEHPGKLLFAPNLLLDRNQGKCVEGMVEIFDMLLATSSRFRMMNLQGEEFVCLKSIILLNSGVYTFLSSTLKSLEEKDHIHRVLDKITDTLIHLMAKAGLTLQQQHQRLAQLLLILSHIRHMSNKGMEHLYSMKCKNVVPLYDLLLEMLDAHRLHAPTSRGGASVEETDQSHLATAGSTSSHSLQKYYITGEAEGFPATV
Chain of Transcriptional activator Myb (Homo sapiens) (P10242 whole entry, looked up): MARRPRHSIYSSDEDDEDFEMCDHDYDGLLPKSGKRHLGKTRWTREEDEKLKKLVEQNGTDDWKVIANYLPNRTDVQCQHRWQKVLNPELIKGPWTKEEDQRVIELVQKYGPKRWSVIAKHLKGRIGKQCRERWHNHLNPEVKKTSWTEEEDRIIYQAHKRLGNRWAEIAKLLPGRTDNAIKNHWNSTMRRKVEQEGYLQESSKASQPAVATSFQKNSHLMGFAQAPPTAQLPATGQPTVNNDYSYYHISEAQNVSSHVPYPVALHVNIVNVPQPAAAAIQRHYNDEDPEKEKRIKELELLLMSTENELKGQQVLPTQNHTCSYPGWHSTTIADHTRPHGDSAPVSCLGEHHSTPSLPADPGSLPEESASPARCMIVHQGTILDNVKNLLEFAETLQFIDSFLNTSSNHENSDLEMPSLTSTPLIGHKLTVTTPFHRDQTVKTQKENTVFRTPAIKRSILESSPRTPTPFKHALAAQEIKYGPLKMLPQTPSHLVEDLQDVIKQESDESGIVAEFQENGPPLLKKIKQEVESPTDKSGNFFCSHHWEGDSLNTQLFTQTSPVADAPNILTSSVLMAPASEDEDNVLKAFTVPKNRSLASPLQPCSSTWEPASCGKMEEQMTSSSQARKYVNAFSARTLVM
Chain of Oxysterols receptor LXR-alpha (Homo sapiens) (Q13133 whole entry, looked up, the tested form may be a part): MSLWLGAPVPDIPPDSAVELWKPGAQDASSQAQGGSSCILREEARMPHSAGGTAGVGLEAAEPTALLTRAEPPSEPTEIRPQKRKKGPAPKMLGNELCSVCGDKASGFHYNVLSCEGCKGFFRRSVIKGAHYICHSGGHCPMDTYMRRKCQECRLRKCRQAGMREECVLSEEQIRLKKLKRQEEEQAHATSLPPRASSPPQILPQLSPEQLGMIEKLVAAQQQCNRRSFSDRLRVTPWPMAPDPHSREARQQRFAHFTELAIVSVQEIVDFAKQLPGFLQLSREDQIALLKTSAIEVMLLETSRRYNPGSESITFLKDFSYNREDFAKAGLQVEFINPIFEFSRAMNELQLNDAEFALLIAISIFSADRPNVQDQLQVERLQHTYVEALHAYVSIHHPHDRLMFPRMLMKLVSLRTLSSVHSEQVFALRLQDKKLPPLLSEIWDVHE
Chain of Oxysterols receptor LXR-beta (Homo sapiens) (P55055 whole entry, looked up, the tested form may be a part): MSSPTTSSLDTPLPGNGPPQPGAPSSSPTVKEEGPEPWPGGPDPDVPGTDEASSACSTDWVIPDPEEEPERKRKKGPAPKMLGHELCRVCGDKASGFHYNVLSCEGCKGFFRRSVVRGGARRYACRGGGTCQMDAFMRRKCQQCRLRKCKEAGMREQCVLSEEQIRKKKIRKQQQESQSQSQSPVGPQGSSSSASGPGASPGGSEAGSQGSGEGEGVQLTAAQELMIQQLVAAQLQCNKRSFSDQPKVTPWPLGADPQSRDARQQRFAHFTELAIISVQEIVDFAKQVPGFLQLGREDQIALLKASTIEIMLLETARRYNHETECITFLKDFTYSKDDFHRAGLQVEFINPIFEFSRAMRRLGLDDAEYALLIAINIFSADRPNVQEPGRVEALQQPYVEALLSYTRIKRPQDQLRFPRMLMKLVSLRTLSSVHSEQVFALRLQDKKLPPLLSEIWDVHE
Chain of Nuclear receptor subfamily 1 group I member 3 (Homo sapiens) (Q14994 whole entry, looked up, the tested form may be a part): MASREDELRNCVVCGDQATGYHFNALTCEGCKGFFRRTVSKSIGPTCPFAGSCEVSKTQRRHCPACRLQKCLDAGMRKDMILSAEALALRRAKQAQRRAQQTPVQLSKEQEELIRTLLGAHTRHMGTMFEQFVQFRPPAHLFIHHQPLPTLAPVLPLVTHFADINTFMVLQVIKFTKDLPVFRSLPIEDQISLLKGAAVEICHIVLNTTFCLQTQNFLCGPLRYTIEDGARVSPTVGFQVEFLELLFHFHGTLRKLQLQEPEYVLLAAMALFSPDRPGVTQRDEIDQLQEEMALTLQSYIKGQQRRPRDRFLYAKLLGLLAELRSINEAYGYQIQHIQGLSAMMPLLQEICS
Chain of Hepatocyte nuclear factor 4-alpha (Homo sapiens) (P41235 whole entry, looked up): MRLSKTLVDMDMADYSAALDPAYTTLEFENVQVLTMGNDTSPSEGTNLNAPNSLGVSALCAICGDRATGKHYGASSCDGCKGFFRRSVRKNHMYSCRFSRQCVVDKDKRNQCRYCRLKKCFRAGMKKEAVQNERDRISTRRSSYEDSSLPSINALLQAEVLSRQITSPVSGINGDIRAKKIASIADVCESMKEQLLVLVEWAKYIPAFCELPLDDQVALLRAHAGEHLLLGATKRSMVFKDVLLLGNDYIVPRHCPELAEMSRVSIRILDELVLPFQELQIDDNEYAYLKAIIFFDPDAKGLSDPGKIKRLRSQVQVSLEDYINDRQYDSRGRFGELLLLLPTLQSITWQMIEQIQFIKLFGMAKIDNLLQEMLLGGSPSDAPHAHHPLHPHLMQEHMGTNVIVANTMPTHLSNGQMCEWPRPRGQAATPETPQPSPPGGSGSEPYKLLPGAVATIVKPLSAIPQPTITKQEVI
Chain of Steroid hormone receptor ERR1 (Homo sapiens) (P11474 whole entry, looked up, the tested form may be a part): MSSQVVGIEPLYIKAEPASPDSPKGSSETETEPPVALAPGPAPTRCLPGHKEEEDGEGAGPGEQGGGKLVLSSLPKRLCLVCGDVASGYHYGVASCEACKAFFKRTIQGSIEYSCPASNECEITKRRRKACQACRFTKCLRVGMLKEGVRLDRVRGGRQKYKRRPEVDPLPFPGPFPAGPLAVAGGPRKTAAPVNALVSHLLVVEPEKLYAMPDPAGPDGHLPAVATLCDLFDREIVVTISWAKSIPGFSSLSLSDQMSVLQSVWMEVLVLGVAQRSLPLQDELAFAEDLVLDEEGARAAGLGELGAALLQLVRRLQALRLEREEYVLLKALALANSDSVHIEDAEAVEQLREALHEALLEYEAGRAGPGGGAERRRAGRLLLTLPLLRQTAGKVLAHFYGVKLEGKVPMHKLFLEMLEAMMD
Chain of Nuclear receptor subfamily 4 group A member 2 (Homo sapiens) (P43354 whole entry, looked up, the tested form may be a part): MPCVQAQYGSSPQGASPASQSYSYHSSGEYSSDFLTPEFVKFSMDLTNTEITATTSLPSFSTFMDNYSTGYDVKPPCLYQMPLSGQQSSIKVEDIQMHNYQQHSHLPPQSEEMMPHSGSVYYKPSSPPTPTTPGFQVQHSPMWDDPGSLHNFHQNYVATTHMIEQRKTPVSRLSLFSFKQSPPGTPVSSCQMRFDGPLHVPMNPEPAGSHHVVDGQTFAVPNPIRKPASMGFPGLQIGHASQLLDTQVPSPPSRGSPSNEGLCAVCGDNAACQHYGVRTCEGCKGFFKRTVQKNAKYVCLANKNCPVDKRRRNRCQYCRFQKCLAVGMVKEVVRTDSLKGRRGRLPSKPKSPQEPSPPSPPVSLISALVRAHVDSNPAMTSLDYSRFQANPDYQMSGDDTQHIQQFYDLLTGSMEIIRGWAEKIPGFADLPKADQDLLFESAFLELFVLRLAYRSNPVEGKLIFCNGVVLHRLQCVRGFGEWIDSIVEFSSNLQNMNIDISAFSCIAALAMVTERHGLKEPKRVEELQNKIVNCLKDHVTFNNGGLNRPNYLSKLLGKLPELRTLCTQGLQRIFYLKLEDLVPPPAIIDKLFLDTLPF
Chain of Nuclear respiratory factor 1 (Homo sapiens) (Q16656 whole entry, looked up, the tested form may be a part): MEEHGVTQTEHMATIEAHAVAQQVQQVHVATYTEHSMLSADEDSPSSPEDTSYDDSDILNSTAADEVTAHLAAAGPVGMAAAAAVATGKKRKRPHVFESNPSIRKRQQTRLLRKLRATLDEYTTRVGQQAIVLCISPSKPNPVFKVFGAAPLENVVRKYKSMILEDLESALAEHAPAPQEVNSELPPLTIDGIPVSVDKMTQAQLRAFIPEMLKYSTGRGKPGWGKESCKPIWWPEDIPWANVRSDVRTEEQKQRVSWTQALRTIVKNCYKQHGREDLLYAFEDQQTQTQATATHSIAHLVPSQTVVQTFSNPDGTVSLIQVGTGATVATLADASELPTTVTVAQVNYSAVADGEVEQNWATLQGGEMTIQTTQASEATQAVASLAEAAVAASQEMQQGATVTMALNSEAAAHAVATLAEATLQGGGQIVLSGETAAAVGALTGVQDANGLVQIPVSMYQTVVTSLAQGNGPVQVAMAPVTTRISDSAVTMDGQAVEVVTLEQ
Chain of X-box-binding protein 1 (Homo sapiens) (P17861 whole entry, looked up): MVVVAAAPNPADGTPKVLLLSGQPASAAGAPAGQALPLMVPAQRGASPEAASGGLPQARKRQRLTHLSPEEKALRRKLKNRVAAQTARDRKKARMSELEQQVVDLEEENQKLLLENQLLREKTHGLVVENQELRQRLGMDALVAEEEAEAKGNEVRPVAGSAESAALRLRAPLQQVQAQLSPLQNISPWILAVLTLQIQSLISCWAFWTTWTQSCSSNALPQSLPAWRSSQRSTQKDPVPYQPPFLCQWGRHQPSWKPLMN

CC(=O)OCCC1CCCCC1
not listed: [14] | [15] | [16] | [17] | [18] | [19] | [20]
inactive: all other assays above

C=C1C2CCC(C2)C1(C)C (stereo unspecified)
not listed: [9] | [10] | [11] | [16] | [17] | [18] | [19] | [20]
inactive: all other assays above

CC(C)C1=CC2=CC[C@@H]3[C@](C)(CCC[C@@]3(C)C(=O)O)[C@H]2CC1
active: [1] 52.1 µM | [2] 0.551 µM | [3] 4.54 µM | [5] 31.9 µM | [9] 26.8 µM | [15] 111 µM
inactive: [4] | [16] | [6] | [8] | [17] | [11] | [12] | [13]

CC(C)CC(O)Cc1ccccc1 (stereo unspecified)
not listed: [7] | [9] | [10] | [14] | [15] | [16] | [20]
inactive: all other assays above

CNC(=S)N(C)C
inactive: [1] | [2] | [3] | [4] | [5] | [6] | [18] | [8] | [10] | [17] | [13]

CC(=O)Oc1ccc(C(C)=O)cc1
not listed: [8] | [9] | [11] | [14] | [16] | [17] | [18]
inactive: all other assays above

O=C1CCCN1CCO
not listed: [11] | [14] | [16] | [17] | [18] | [19] | [20]
inactive: all other assays above

OCCNCc1ccccc1
not listed: [9] | [10] | [14] | [15] | [16] | [17] | [20]
inactive: all other assays above

CCCCC/C=C\CCC=O
not listed: [11] | [14] | [17] | [18] | [20]
inactive: all other assays above

FC(F)(F)C(=NOCC1OCCO1)c1ccc(Cl)cc1
active: [15] 100 µM
not listed: [9] | [14] | [16] | [17] | [18] | [20]
inactive: all other assays above

O=C1c2cccc(O)c2C(=O)c2c(O)cc(CO)cc21
active: [5] 5.81 µM
not listed: [7] | [10] | [11] | [17] | [18] | [19]
inactive: all other assays above

CC(=O)NS(=O)(=O)c1ccc(N)cc1
not listed: [7] | [14] | [15] | [16] | [17] | [19] | [20]
inactive: all other assays above

[Cl][In]([Cl])[Cl]
not listed: [7] | [8] | [10] | [12] | [18] | [19] | [20]
inactive: all other assays above

CC1OC1C1CCC2(C)OC2C1 (stereo unspecified)
not listed: [7] | [11] | [14] | [16] | [17] | [20]
inactive: all other assays above

CCN(CCO)c1cccc(C)c1
not listed: [8] | [9] | [10] | [11] | [14] | [17]
inactive: all other assays above

CC=CC(=O)N(CC)c1ccccc1C
active: [3] 15.5 µM
not listed: [9] | [11] | [12] | [14] | [15] | [18] | [20]
inactive: all other assays above

C=C(C)[C@@H]1CCC2=CCC[C@@H](C)[C@]2(C)C1
active: [5] 9.59 µM
not listed: [7] | [9] | [12] | [14] | [17] | [18] | [20]
inactive: all other assays above

Cc1ccc(C(C)c2ccc(C)c(C)c2)cc1C
active: [1] 123 µM | [12] 125 µM
inactive: [2] | [3] | [4] | [5] | [6] | [7] | [8] | [15] | [13]

O=C1CCCCCCCCCCC(=O)OCCO1
not listed: [9] | [10] | [14] | [15] | [16] | [17] | [19] | [20]
inactive: all other assays above

CC(C)c1ccc(C=O)cc1
not listed: [7] | [9] | [12] | [14] | [16] | [18] | [20]
inactive: all other assays above
